Shown are actives, neighbours in structure and some others; about 17% of the full set was active somewhere.
HT1080 IDH1KD tx = HT-1080 IDH1 knockdown cell toxicity (counter line). 360,000 tested, 2% active. Potency, µM (highest dose often 46.1 µM), for the others: at the top dose activity, negative = toxicity, hits mostly cytotoxic. HT-1080 IDH1 knockdown viability, ATP luminescence, 48 h. AID 686971;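 note: 0% = DMSO wells and -100% = cell-free medium wells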
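CellTiter-Glo luminescence after 48 h compound exposure at 37 degrees C of IDH1-knockdown HT-1080 cells in 5% FBS RPMI. %Activity scaled between DMSO wells and cell-free media wells, with curves fitted and assigned curve classes.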
HepG2 tox = HepG2 cytotoxicity, counter-screen for TGF-b inhibitors. 410,000 tested, 0.76% active. Potency, µM (titrated, usually from 46.1 µM), for the others: at the highest dose activity change, negative = cytotoxicity, usual class: cytotoxic. AID 588856. HepG2 CAGA-GFP viability, ATP luminescence, 18 h
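HepG2 CAGA-GFP cells (1000/well, DMEM with 1% FBS) received compound, then TGF-beta at 500 pg/mL final, and were incubated 18 hours at 37 degrees C. Viability was read by CellTiter-Glo luminescence. Media-only wells were set as complete cell-killing and DMSO as no toxicity.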
HT1080NT lethal = kills 2HG-producing HT-1080-NT fibrosarcoma cells; Potency, µM (series often up to 46.1 µM), inactives show at the highest dose activity, negative = less viability, most hits filed as cytotoxic; HT-1080-NT fibrosarcoma viability, CellTiter-Glo ATP luminescence, 48 h; 360,000 tested, 1.6% active; AID 686970;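 note: NT is the 2HG producing partner of a matched IDH1 knockdown line; 0% = DMSO-treated cells and -100% = media-only wells without cells; nearly all actives have a fitted effect of over 55% in size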
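HT-1080-NT fibrosarcoma cells (2HG-overproducing), 750 cells/well in RPMI with 5% FBS, dosed after 2 h and incubated 48 h at 37C. CellTiter-Glo luminescence normalized to DMSO and no-cell wells; concentration-response curves fitted and classed.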
DT40 TDP1 CPT = growth inhibition of DT40 Tdp1-/-;hTDP1 cells with camptothecin (screen for TDP1 inhibitors); chicken DT40 Tdp1-/-;hTDP1 cells + 20 nM CPT, ATP luminescence, 48 h; Potency, µM (highest dose often 46.2 µM), for the others: at the top dose activity change, negative = growth inhibition, hits mostly inhibitors; 420,000 tested, 12% active; note: % is set by controls: 0 for no effect and ±100 for the full control effect; nearly all actives have a fitted effect of over 55% in size
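Chicken DT40 Tdp1-/- cells stably complemented with human TDP1 were seeded at 400 cells/well in medium containing 20 nM camptothecin, exposed to pin-transferred compounds, and grown at 37 °C for at least 48 hr. Viability was read as ATP luminescence.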
TGFb SMAD3 inh = TGF-b pathway inhibition; HepG2 CAGA-GFP TGF-b/SMAD3 reporter, GFP fluorescence, 18 h; TGF-beta stimulated, 500 pg/mL final; Potency, µM (series often up to 46.1 µM), for inactives: top-dose activity, negative = inhibition, usual class: inhibitors; 410,000 tested, 1.2% active; AID 588855; note: % is set by controls: 0 for no effect and ±100 for the full control effect; nearly all actives have a fitted effect of over 65% in size
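Inhibition was scored as loss of TGF-beta-induced (500 pg/mL final, 18 hours, 37 degrees C) GFP in HEPG2 cells carrying a CAGA-GFP reporter, in DMEM with 1% FBS. Well GFP was summed per cell; Activity was normalised to unstimulated and stimulated DMSO wells, then concentration-response fitting.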
TDP1 cell noCPT = qHTS for Inhibitors of human tyrosyl-DNA phosphodiesterase 1 (TDP1): qHTS in cells in absence of CPT | AID 686978, 2013 | Potency, µM (titrated, usually from 46.2 µM), inactives show top-dose activity change, negative = growth inhibition, hits mostly inhibitors | DT40 Tdp1-/- hTDP1 cells, no CPT, ATP luminescence, 48 h | 420,000 tested, 15% active; note: % is set by controls: 0 for no effect and ±100 for the full control effect; nearly all actives have a fitted effect of over 55% in size
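Growth of hTDP1-complemented DT40 Tdp1-knockout cells is measured by ATP luminescence after at least 48 hr compound exposure at 37 °C, with DMSO substituting for the 20 nM CPT used in the parallel screen.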
* = called active by the depositor; ? = inconclusive; . = not tested or not shown; [ ] = another dose, or the depositor's remark. Calls come from the whole dose curve; as a rule, active = well fitted curve in the direction sought with a large enough effect; inconclusive = small, poorly fitted or top-dose-only effect, or another doubt; inactive = no such curve, though single readings can be large; an effect the other way counts as inactive or inconclusive. Potency is the fitted concentration of half-maximal effect.

SMILES	HT1080 IDH1KD tx	HepG2 tox	HT1080NT lethal	DT40 TDP1 CPT	TGFb SMAD3 inh	TDP1 cell noCPT
COCCNC(=O)C1=C(N)C(C(=O)Nc2ccc(C)c(S(=O)(=O)N3CCCCC3)c2)SC1=Nc1ccc(C)cc1C (stereo unspecified)	?	-25%	13µM*	18µM*	?	18µM*
O=C1c2cc(S(=O)(=O)N3CCOCC3)ccc2-c2ccc(S(=O)(=O)N3CCOCC3)cc21	.	3%	.	-29%	-2%	-28%
COc1ccc(CCNc2ncnc3c2nnn3Cc2ccccc2)cc1OC	-1%	-2%	-12%	23µM*	3%	?
CSc1ccc(S(=O)(=O)N2CCC(C(=O)NCC3CCCO3)CC2)cc1 (stereo unspecified)	17%	16%	23%	-5%	22%	-7%
COCc1c(C(=O)N2CCN(C3CCCC3)CC2)cnn1-c1nccc(-c2cc(C)sc2C)n1	.	.	.	5%[9.04 µM]	.	-17%
COc1cccc(-c2noc(C3CCCN(C(=O)CC(C)(C)C)C3)n2)c1 (stereo unspecified)	-1%	-32%	-3%	16µM*	-24%	?
CC(C)NC(=O)c1ccc(Cn2c(SCc3ccc(F)cc3)nc3cccnc32)cc1	.	-18%	.	-29%	-29%	-29%
Cc1ccc2[nH]c(C)c(/C=N/Nc3nc4ccccc4s3)c2c1	?	-41%	?	-25%	11µM*	?
CCNC(=O)c1ccc2c(c1)sc1nc(-c3cccc(OC)c3)cn12	.	-33%	.	6.5µM*	?	7.3µM*
N#CCc1nc2ccccc2c(=O)[nH]1	-2%	-37%	-3%	0%	-1%	?
CCOC(=O)C1=C(CN2CCN(C(=O)c3ccco3)CC2)NC(=O)NC1c1ccc(OC)cc1 (stereo unspecified)	0%	11%	-1%	-24%	-6%	-29%
Cc1cc(F)ccc1S(=O)(=O)Nc1ccc(C(=O)N2CCCCC2)cc1	-23%	2%	-25%	?	8%	?
CCCOc1ccc2cc(-c3ccccn3)c(=O)oc2c1	?	-61%	?	?	-18%	16µM*
Cc1sc(NC(=O)c2ccco2)c(C(c2cccnc2)N2CCN(C)CC2)c1C (stereo unspecified)	-10%	-11%	-29%	21µM*	-2%	12µM*
Nc1c(C(=O)NCc2ccccc2)nnn1Cc1ccccc1	-1%	2%	-2%	-14%	2%	-28%
Nc1nc(NCc2ccc(Cl)c(Cl)c2)c2[nH]cnc2n1	.	-21%	.	?	-14%	13µM*
Cc1cccc(CNc2ncncc2-c2cccc(NS(C)(=O)=O)c2)c1	.	.	.	-21%	.	-29%
NC(Cc1ccc(Cl)cc1)c1csc(Nc2ccc(S(N)(=O)=O)cc2)n1 (stereo unspecified)	?	-23%	?	15µM*	-3%	9.2µM*
COc1ccc(S(=O)(=O)NCCCCC(=O)O)cc1C(=O)O	7%	-42%	9%	19%	?	10%
CCOC(=O)N1CCN(C(=O)CCN2C(=O)/C(=C\c3cccc(OC)c3)SC2=S)CC1	10%	3%	11%	-96%	13%	15µM*
